PubChem BioAssay (NCATS)
Inconclusive results are not listed. Activity calls are given as the source filed them. Unless noted, calls follow the shape of the dose curve; as a rule, active = well fitted curve in the direction sought with a large enough effect; inconclusive = small, poorly fitted or top-dose-only effect, or another doubt; inactive = no such curve, though single readings can be large; an effect the other way counts as inactive or inconclusive.

Assays:
[1] = qHTS for differential inhibitors of proliferation of Plasmodium falciparum line 3D7 (AID 1876);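 also: parasite growth measured after three days of culture; 0% = vehicle wells and -100% = reference inhibitor wells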
[2] = qHTS for differential inhibitors of proliferation of Plasmodium falciparum line D10 (AID 1877);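 also: parasites grown with compound for 72 h before DNA staining; plate controls were vehicle wells for no effect and reference inhibitor wells for full effect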
[3] = qHTS for differential inhibitors of proliferation of Plasmodium falciparum line Dd2 (AID 1882); conditions: Potency: Plasmodium falciparum Dd2 proliferation inhibition;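 also: series mostly up to about 29 µM; plate controls were DMSO vehicle for no effect and 0.29 µM artemisinin for full effect; nearly all actives have a fitted effect of over 65% in size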
How it was run: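 Dd2-infected erythrocytes (0.3% parasitemia, 2.5% hematocrit final) incubated with compound 72 h at 37 C, 5% CO2; lysed with saponin/Triton buffer containing SYBR Green I, incubated overnight in the dark, then read by fluorescence (485/535 nm). Normalized to 0.29 uM artemisinin and DMSO.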

[4] = qHTS for differential inhibitors of proliferation of Plasmodium falciparum line HB3 (AID 1886); conditions: Potency: Plasmodium falciparum HB3 proliferation inhibition;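 also: parasites grown with compound for 72 h before SYBR Green readout; plate controls were vehicle for no effect and reference inhibitor for full effect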
[5] = qHTS Assay for Modulators of Human Peripheral Myelin Protein 22 (PMP22) Expression/Activity (AID 1967; active = well fitted curve in the direction sought with a large enough effect in the signal ratio; the % refers to the signal ratio;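 also: 0% = untreated cells and 100% end not stated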)
How it was run: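 Mouse MSC80 Schwann cells carrying Pmp22 promoter–green click beetle luciferase plus EF-alpha–red luciferase control, dosed 24 h at 37 °C. Dual-filter luminescence, overlap-corrected; %Activity from green/red ratio normalised to untreated cells, concentration-response curves fitted.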

[6] = target: ATP-dependent DNA helicase Q1 (Homo sapiens) (UniProt P46063); assay: qHTS Validation Assay for Inhibitors of RecQ-Like Dna Helicase 1 (RECQ1) (AID 2353);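 also: plate controls were DMSO vehicle for no effect and enzyme-free control for full effect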
ATP-dependent DNA helicase Q1 (Homo sapiens), sequence (P46063 whole entry, looked up): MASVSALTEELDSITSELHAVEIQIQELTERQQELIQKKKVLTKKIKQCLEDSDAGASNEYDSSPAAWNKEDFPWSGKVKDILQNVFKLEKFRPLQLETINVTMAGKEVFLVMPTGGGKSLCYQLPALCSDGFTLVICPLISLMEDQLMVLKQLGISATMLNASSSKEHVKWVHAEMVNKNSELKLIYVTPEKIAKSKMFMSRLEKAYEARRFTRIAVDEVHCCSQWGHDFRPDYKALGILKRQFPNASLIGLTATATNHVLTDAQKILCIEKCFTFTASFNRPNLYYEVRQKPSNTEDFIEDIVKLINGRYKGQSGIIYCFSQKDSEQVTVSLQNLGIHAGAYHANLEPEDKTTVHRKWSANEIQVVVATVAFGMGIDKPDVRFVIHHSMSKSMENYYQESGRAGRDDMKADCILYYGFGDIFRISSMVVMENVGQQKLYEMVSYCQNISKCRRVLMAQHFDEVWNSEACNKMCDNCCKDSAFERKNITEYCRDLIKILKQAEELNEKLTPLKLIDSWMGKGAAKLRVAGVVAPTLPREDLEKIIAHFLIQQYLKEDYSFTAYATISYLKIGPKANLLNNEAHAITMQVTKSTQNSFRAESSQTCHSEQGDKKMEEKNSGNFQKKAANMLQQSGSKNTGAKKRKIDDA
How it was run: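 50 nM RECQ1T1 preincubated 15 min with compound in Tris pH 8.0 buffer with MgCl2, DTT, Tween-20 and 2.5 ug/ml poly(dI-dC); started with 200 nM TAMRA/BHQ-2 forked duplex and 2 mM ATP. Unwinding read as fluorescence (525/598 nm), two reads 2 h apart.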

[7] = target: RecQ-like DNA helicase BLM (Homo sapiens) (UniProt P54132); assay: qHTS Validation Assay for Inhibitors of Bloom's syndrome helicase (BLM) (AID 2364);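 also: plate controls were DMSO vehicle for no effect and enzyme-free control for full effect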
RecQ-like DNA helicase BLM (Homo sapiens), sequence (P54132 whole entry, looked up): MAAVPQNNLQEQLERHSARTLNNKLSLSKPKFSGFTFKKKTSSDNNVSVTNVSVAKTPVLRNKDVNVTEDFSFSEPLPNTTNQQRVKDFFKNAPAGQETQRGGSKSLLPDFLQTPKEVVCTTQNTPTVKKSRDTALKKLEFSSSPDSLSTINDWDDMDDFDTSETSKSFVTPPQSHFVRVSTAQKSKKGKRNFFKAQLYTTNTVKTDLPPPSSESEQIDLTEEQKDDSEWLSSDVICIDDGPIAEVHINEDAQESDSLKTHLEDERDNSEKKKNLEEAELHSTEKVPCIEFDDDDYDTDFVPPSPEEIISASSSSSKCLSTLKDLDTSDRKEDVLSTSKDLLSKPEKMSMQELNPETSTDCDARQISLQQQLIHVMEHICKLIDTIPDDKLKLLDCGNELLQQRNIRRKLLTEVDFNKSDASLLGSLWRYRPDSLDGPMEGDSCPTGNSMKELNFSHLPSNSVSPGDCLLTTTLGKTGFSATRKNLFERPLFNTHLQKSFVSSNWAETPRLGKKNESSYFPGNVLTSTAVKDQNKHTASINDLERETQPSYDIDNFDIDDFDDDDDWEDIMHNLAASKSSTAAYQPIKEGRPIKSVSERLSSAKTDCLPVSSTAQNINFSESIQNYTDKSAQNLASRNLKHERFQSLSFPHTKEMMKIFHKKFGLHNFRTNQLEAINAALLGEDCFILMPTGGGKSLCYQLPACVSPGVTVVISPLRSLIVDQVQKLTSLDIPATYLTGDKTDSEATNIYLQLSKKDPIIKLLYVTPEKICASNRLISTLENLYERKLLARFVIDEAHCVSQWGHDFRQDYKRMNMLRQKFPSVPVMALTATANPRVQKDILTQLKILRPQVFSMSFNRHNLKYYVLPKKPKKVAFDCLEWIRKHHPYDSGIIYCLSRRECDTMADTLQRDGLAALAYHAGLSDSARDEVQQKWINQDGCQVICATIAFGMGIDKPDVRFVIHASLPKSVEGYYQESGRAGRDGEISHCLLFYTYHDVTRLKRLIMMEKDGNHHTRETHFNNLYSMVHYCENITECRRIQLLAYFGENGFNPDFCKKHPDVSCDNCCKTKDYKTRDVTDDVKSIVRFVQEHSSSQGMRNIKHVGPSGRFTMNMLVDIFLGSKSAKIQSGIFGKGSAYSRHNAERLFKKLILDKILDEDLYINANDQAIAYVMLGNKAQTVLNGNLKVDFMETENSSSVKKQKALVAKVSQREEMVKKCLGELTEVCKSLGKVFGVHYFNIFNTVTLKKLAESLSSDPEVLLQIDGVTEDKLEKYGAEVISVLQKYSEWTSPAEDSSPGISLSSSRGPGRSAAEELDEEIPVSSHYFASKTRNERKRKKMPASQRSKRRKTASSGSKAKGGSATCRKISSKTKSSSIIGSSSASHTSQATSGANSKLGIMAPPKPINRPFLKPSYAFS
How it was run: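 50 nM BLM preincubated 15 min at room temperature with compound in pH 8.0 Tris buffer containing 2.5 ug/ml poly(dI-dC); started with 200 nM TAMRA/BHQ-2 forked duplex and 2 mM ATP (final). Unwinding read as TAMRA fluorescence increase, two reads 2 h apart.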

[8] = Validation screen for small molecules that induce DNA re-replication in MCF 10A normal breast cells (AID 463097); also: 0% is about no effect; nearly all actives have a fitted effect of over 60% in size
How it was run: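 MCF 10A cells exposed to compound 48 hr at 37 C, 5% CO2, then Hoechst-stained 40 min. Laser-scanning imaging of nuclear DNA content (405 nm ex, 500-530 nm em); re-replication scored as rise in nuclei with elevated fluorescence intensity.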

[9] = Quantitative high throughput screen for delayed death inhibitors of the malarial parasite plastid, 96 hour incubation (AID 488745);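 also: luciferase-expressing P. falciparum in erythrocytes at 2% hematocrit and 0.1% parasitemia; series mostly up to about 29 µM; % is scaled to controls: 0 for no effect and ±100 for the full control effect; nearly all actives have a fitted effect of over 70% in size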
How it was run: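 Infected erythrocytes were added to compound in Albumax-supplemented RPMI 1640 at 0.1% parasitemia and 2% hematocrit (final), incubated 96 h at 37 C under 5% CO2, then luciferase reagent was added and luminescence measured.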

[10] = Quantitative high throughput screen for delayed death inhibitors of the malarial parasite plastid, 48 hour incubation (AID 488752); also: % is scaled to controls: 0 for no effect and ±100 for the full control effect; nearly all actives have a fitted effect of over 65% in size
How it was run: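 Readout is firefly luciferase luminescence from a reporter integrated into the parasite genome, with lower signal taken as inhibited growth. Infected red cells (0.1% parasitemia, 2% hematocrit final) are cultured with compound for one 48 h cycle at 37 C.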

[11] = target: M-phase phosphoprotein 8 (Homo sapiens) (UniProt Q99549); assay: qHTS Validation Assay for Inhibitors for MPP8 Chromodomain Interactions with Methylated Histone Tails (AID 488949); also: top concentration of the series differs between compounds; % is scaled to controls: 0 for no effect and ±100 for the full control effect; nearly all actives have a fitted effect of over 55% in size
How it was run: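 MPP8 (50 nM) was pre-bound to 50 nM biotinylated H3(1-18)K9me3 peptide in PBS pH 7.4 with 0.01% Tween-20. Compounds were then added for 30 min at room temperature, and complex disruption was read by AlphaScreen with streptavidin donor and nickel-chelate acceptor beads.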

[12] = target: Transient receptor potential cation channel subfamily V member 1 (Homo sapiens) (UniProt Q8NER1); assay: HTS Assay for Compounds that Act as Enhancers of the Vanilloid Receptor 1 (AID 488979); also: 0% is about no effect
How it was run: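 TRPV1 cells loaded with Fluo-8 calcium dye; compound added and Ca2+ signal (ex 480/em 520 nm) followed 3 min, then capsaicin at EC20 added and read 2 more min to detect enhancement.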

[13] = target: Thyrotropin receptor (Homo sapiens) (UniProt P16473); assay: qHTS Assay for Antagonists of the Thyroid Stimulating Hormone Receptor (AID 488980); also: series mostly up to about 58 µM; 0% is about no effect
Thyrotropin receptor (Homo sapiens), sequence (P16473 whole entry, looked up): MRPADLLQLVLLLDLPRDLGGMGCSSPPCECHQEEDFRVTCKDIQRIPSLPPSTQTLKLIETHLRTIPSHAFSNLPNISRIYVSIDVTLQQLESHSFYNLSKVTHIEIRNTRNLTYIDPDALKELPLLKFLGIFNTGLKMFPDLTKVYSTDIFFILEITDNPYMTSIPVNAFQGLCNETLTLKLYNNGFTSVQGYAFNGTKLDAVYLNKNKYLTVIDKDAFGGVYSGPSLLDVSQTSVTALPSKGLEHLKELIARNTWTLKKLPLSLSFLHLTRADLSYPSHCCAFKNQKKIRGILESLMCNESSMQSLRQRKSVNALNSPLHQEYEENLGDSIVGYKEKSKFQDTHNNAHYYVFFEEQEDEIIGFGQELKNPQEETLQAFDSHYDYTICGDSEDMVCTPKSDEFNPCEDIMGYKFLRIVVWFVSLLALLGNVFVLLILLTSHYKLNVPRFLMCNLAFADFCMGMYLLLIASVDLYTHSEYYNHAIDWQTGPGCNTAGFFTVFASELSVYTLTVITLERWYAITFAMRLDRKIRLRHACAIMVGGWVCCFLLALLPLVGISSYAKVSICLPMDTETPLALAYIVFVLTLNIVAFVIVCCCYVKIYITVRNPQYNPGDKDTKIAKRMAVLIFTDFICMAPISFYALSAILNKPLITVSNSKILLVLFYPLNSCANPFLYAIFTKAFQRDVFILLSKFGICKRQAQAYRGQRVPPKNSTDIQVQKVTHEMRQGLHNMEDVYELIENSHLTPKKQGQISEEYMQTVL
How it was run: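 TSHR-transfected HEK293 cells (2000/well) in HEPES-buffered HBSS with 70 uM RO 20-1724 were stimulated with 4 nM TSH (EC80, final) in the presence of compound. cAMP was measured by HTRF competition after lysis and 30 min at RT.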

[14] = target: Thyrotropin-releasing hormone receptor (Homo sapiens) (UniProt P34981); assay: qHTS for Small Molecule Agonists and Allosteric Enhancers of Human TRH Receptor: Validation Screen for Agonists (AID 493127;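 active = calcium activation more than 3 SD above the typical response in the agonist read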;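 also: intracellular calcium rise by fluo-8 fluorescence before TRH EC20 addition; 0% is about no effect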); conditions: TRH receptor agonist cell assay; at 2 µM; hits give high values
Thyrotropin-releasing hormone receptor (Homo sapiens), sequence (P34981 whole entry, looked up): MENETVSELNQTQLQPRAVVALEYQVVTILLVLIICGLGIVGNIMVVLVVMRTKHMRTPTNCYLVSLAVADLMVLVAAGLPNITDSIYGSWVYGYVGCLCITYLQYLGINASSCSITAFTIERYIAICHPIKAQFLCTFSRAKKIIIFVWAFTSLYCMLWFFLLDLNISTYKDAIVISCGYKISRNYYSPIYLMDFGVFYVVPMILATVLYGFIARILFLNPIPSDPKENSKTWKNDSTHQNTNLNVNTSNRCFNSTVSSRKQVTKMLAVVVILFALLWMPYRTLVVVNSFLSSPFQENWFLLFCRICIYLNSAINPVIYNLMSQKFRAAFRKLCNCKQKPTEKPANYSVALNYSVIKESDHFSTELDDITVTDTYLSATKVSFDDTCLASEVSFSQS
How it was run: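 Cells 2000/well, 10% FCS, 18 h 33.5C/5% CO2 → fluo-8 Ca dye, RT 30 min–1.5 h → FDSS baseline 10 × 1 s → compound added → 230 cycles (1 s/cycle) agonist mode. TRH controls.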

[15] = target: Galactokinase (Homo sapiens) (UniProt P51570); assay: qHTS Validation Assay for Inhibitors of Human Galactokinase (GALK) (AID 493189); also: 0% is about no effect
How it was run: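 GALK (5 nM) with 35 uM ATP and 100 uM galactose in HEPES pH 8.0 with MgCl2, NaCl, DTT and BSA. Reaction ran 1 h at room temperature. Residual ATP read by Kinase-Glo Plus luminescence.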

[16] = Validation screen for small molecules that induce DNA re-replication in SW480 colon adenocarcinoma cells (AID 504364); also: 0% is about no effect
How it was run: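 250 cells/well; compound pinned in; 48 hr, 37 C, 5% CO2; Hoechst added, 40 min; nuclear fluorescence imaged, 405 ex / 500-530 em; re-replication scored as increase in high-intensity nuclei.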

[17] = target: DNA dC->dU-editing enzyme APOBEC-3G (Homo sapiens) (UniProt Q9HC16); assay: qHTS for inhibitors of Vif-A3G interactions: Validation (AID 588379); also: 0% is about no effect
DNA dC->dU-editing enzyme APOBEC-3G (Homo sapiens), sequence (Q9HC16 whole entry, looked up): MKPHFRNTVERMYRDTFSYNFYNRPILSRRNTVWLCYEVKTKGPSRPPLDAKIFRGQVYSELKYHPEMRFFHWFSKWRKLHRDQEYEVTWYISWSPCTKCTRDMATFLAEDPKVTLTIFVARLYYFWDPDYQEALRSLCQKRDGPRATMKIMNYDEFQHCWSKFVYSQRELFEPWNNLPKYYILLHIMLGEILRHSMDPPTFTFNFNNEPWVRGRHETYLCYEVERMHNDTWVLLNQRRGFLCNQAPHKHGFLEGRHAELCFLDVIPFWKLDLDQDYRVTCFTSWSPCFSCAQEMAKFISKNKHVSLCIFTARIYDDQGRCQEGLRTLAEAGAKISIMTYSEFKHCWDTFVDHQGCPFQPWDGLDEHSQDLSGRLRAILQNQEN
How it was run: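 HeLa cells stably expressing Vif and A3G-eYFP, 700 cells/well, incubated overnight at 37 deg C, then exposed to compound overnight at 37 deg C. Inhibition of Vif-mediated degradation read as increased yellow fluorescence (Ex 488/Em 500-530) by laser-scanning cytometry.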

[18] = target: Voltage-gated inwardly rectifying potassium channel KCNH2 (Homo sapiens) (UniProt Q12809); assay: qHTS Assay for Small Molecule Inhibitors of the Human hERG Channel Activity (AID 588834);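 also: top concentration of the series differs between compounds; % is scaled to controls: 0 for no effect and ±100 for the full control effect; lower thallium flux fluorescence means stronger hERG block; nearly all actives have a fitted effect of over 50% in size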
Voltage-gated inwardly rectifying potassium channel KCNH2 (Homo sapiens), sequence (Q12809 whole entry, looked up): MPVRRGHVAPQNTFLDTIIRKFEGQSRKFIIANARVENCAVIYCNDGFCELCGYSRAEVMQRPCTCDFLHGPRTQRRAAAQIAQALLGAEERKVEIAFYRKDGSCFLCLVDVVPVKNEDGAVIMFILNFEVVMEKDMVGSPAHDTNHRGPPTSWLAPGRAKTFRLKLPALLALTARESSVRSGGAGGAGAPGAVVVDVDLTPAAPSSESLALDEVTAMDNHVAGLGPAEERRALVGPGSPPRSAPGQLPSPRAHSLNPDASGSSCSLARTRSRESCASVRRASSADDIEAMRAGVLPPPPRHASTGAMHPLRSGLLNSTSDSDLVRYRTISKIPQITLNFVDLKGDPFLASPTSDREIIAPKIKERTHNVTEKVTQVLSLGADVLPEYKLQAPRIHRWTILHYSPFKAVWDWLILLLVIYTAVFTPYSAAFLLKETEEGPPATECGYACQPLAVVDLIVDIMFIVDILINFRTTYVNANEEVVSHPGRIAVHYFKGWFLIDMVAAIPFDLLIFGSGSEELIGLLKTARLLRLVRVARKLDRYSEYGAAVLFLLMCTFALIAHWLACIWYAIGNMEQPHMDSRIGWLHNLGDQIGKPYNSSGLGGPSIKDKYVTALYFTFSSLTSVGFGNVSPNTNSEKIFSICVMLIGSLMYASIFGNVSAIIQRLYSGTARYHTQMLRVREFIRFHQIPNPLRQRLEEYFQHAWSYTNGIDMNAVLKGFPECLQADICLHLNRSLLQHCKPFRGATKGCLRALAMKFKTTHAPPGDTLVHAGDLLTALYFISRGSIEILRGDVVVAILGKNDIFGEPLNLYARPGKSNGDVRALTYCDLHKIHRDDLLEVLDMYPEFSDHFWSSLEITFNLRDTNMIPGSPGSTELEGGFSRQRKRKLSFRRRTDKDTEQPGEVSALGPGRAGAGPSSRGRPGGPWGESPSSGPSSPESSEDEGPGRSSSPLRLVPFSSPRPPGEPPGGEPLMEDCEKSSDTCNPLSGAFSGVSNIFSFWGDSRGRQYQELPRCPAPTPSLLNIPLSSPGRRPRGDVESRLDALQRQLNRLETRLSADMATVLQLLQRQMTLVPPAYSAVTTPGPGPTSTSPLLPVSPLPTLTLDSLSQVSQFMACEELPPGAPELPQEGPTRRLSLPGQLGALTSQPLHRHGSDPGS
How it was run: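 U2OS cells BacMam-transduced with hERG, 2000 cells/well, compound ~10 min at 37 °C before stimulation buffer. FluxOR thallium flux fluorescence read kinetically on FDSS; decrease indicates block; AC50 from Hill fits.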

[19] = test system: Zika virus NS2B-NS3 protease; assay: Primary screen GU AMC qHTS for Zika virus inhibitors (AID 1347154);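 also: 0% = no-inhibitor control and -100% = no-enzyme control; nearly all actives have a fitted effect of over 70% in size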
How it was run: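 Unlinked Zika NS2B hydrophilic domain–NS3 protease complex at 25 nM in 10 mM Tris-HCl pH 8.0, 0.01% Tween 20, with an AMC peptide substrate. Fluorescence change (340/450 nm) over 15 min at room temperature, normalized to controls, fitted to 4-parameter Hill.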

[20] = Primary qHTS for small molecule stabilizers of the endoplasmic reticulum resident proteome: Secreted ER Calcium Modulated Protein (SERCaMP) assay (AID 1508630); also: % is scaled to controls: 0 for no effect and ±100 for the full control effect
How it was run: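 GLuc-SERCaMP-expressing SH-SY5Y cells, pretreated 16 h with compound, are challenged with thapsigargin to empty ER calcium stores; after 4 h, coelenterazine is added directly to the medium and luminescence is imaged.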

CC(N)=NCc1cccc(CN)c1
inactive: Potency [1] | Potency [2] | Potency [3] | Potency [4] | outcome [5] | Potency [6] | Potency [7] | Potency [8] | Potency [9] | Potency [10] | Potency [11] | outcome [12] | outcome [13] | activation [14] -0.25% | outcome [15] | outcome [16] | Potency [17] | Potency [18] | Potency [19] | Potency [20]
